Experimental data as given in PubChem BioAssay AID1159580 (chemical genetic matrix, 2015).
Where “and” joins values, the source holds several entries; their conditions need not be identical. Equal values may be shown once. Screen size: about 5,500 compounds; about 2,000 (36%) were called active. Not shown: some 18% with an inconclusive outcome. No stated cut-off is given here; in the data, active means normalized growth mostly below about 0.91 (no sharp cut-off); inconclusive means no clear call, values can overlap the other calls; inactive means mostly above about 0.92. The list shows a part of the results.

Assay: chemical genetic growth profiling, strain panel (AID 1159580);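 further: tested at 20 µM; growth read once vehicle control cultures reached saturation at 30 °C; 1 = growth at the plate median or of vehicle wells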
Conditions: S. cerevisiae deletion strains, growth OD
[1] = locus YHR030C, strain SLT2, stronger effect = lower value
[2] = locus YHR079C, strain IRE1, stronger effect = lower value
[3] = locus YJL095W, strain BCK1, stronger effect = lower value
[4] = locus YJR066W, strain TOR1, stronger effect = lower value
[5] = locus YLR113W, strain HOG1, stronger effect = lower value
[6] = locus YNL183C, strain NPR1, stronger effect = lower value
[7] = locus YOR231W, strain MKK1, stronger effect = lower value
[8] = locus YPL256C, strain CLN2, stronger effect = lower value

Measured: normalized growth

CCC(C)[C@H]1O[C@]2(CC[C@@H]1C)C[C@@H]1C[C@@H](C/C=C(\C)[C@@H](OC3C[C@H](OC)C(O[C@H]4C[C@H](OC)[C@@H](O)[C@H](C)O4)[C@H](C)O3)[C@@H](C)/C=C/C=C3\CO[C@@H]4[C@H](O)C(C)=C[C@@H](C(=O)O1)[C@]34O)O2 (some centres not stated)
inactive: [1] 0.995 | [2] 0.992 | [3] 0.964 | [4] 0.941 | [5] 0.993 | [6] 0.948 | [7] 1 | [8] 0.94

CCC(C)[C@H]1O[C@]2(C=C[C@@H]1C)C[C@@H]1C[C@@H](C/C=C(\C)[C@@H](OC3C[C@H](OC)C(O[C@H]4C[C@H](OC)[C@@H](O)[C@H](C)O4)[C@H](C)O3)[C@@H](C)/C=C/C=C3\CO[C@@H]4[C@H](O)C(C)=C[C@@H](C(=O)O1)[C@]34O)O2 (some centres not stated)
active: locus YAL013W, strain DEP1, stronger effect = lower value 0.804 | locus YBR009C, strain hhf1, stronger effect = lower value 0.809 | locus YBR021W, strain FUR4, stronger effect = lower value 0.838 | locus YBR023C, strain chs3, stronger effect = lower value 0.889 | locus YBR279W, strain paf1, stronger effect = lower value 0.882 | locus YCL011C, strain gbp2, stronger effect = lower value 0.817 | locus YCL016C, strain dcc1, stronger effect = lower value 0.86 | locus YCL029C, strain bik1, stronger effect = lower value 0.889 | locus YCL069W, strain vba3, stronger effect = lower value 0.898 | locus YDL035C, strain GPR1, stronger effect = lower value 0.847 | locus YDL074C, strain BRE1, stronger effect = lower value 0.669 | locus YDL134C, strain PPH21, stronger effect = lower value 0.853 | locus YDL192W, strain arf1, stronger effect = lower value 0.847 | locus YDR137W, strain rgp1, stronger effect = lower value 0.499 | locus YDR162C, strain NBP2, stronger effect = lower value 0.769 | locus YDR195W, strain ref2 1.32 [resistant] | locus YDR318W, strain mcm21, stronger effect = lower value 0.853 | locus YDR388W, stronger effect = lower value 0.857 | locus YDR502C, strain sam2, stronger effect = lower value 0.841 | locus YER016W, strain bim1, stronger effect = lower value 0.911 | locus YGL086W, strain mad1, stronger effect = lower value 0.8 | locus YGL248W, strain PDE1, stronger effect = lower value 0.797 | locus YGL253W, strain hxk2, stronger effect = lower value 0.743 | locus YHR079C, strain IRE1 (second series), stronger effect = lower value 0.87 | locus YHR129C, strain ARP1, stronger effect = lower value 0.814 | locus YHR142W, strain chs7, stronger effect = lower value 0.864 | locus YIL066C, strain RNR3, stronger effect = lower value 0.742 | locus YIR030C, strain dcg1, stronger effect = lower value 0.904 | locus YJL095W, strain BCK1 (second series), stronger effect = lower value 0.891 | locus YJL164C, strain tpk1, stronger effect = lower value 0.795 | locus YJL187C, strain SWE1 (second series), stronger effect = lower value 0.791 | locus YKR001C, strain vps1, stronger effect = lower value 0.253 | locus YLL026W, stronger effect = lower value 0.886 | locus YLR039C, strain RIC1, stronger effect = lower value 0.274 | locus YLR058C, strain SHM2, stronger effect = lower value 0.881 | locus YLR221C, strain rsa3, stronger effect = lower value 0.832 | locus YLR258W, strain gsy2, stronger effect = lower value 0.849 | locus YLR262C, strain YPT6 (second series), stronger effect = lower value 0.418 | locus YLR262C, strain YPT6, stronger effect = lower value 0.214 | locus YLR268W, strain sec22, stronger effect = lower value 0.695 | locus YLR320W, strain mms22, stronger effect = lower value 0.828 | locus YLR330W, strain CHS5, stronger effect = lower value 0.893 | locus YLR342W, strain FKS1 (second series), stronger effect = lower value 0.452 | locus YLR342W, strain FKS1, stronger effect = lower value 0.681 | locus YLR418C, strain cdc73, stronger effect = lower value 0.824 | locus YMR205C, strain PFK2, stronger effect = lower value 0.77 | locus YMR307W, strain GAS1, stronger effect = lower value 0.323 | locus YNL071W, strain lat1, stronger effect = lower value 0.824 | locus YNL153C, strain GIM3, stronger effect = lower value 0.821 | locus YNL233W, strain BNI4, stronger effect = lower value 0.849 | locus YNL307C, strain MCK1, stronger effect = lower value 0.46 | locus YOR069W, strain VPS5, stronger effect = lower value 0.92 | locus YOR070C, strain gyp1, stronger effect = lower value 0.837 | locus YOR184W, strain ser1, stronger effect = lower value 0.698 | locus YOR270C, strain vph1, stronger effect = lower value 0.59 | locus YOR290C, strain snf2, stronger effect = lower value 0.864 | locus YPL051W, strain arl3, stronger effect = lower value 0.676 | locus YPL055C, strain LGE1, stronger effect = lower value 0.627 | locus YPL106C, strain sse1, stronger effect = lower value 1.38 [resistant] | locus YPR163C, strain tif3, stronger effect = lower value 0.897 | locus YPR167C, strain met16, stronger effect = lower value 0.862 | strain wtn01, stronger effect = lower value 0.76
0.865 (active) and 0.98 (inactive): [1]
0.722 (active) and 0.976 (inactive): [3]
inactive: locus YAL021C, strain ccr4, stronger effect = lower value 0.919 | locus YAL026C, strain drs2, stronger effect = lower value 0.954 | locus YAL030W, strain snc1, stronger effect = lower value 0.984 | locus YBL061C, strain skt5, stronger effect = lower value 0.964 | locus YBR171W, strain sec66, stronger effect = lower value 1 | locus YBR229C, strain ROT2, stronger effect = lower value 0.997 | locus YBR231C, strain swc5, stronger effect = lower value 0.947 | locus YCL061C, strain MRC1, stronger effect = lower value 0.976 | locus YCR088W, strain abp1, stronger effect = lower value 0.981 | locus YDL005C, strain med2, stronger effect = lower value 0.971 | locus YDL040C, strain nat1, stronger effect = lower value 0.983 | locus YDL101C, strain DUN1, stronger effect = lower value 0.933 | locus YDL185W, strain tfp1, stronger effect = lower value 1.02 | locus YDR001C, strain nth1, stronger effect = lower value 0.996 | locus YDR069C, strain doa4, stronger effect = lower value 1.02 | locus YDR101C, strain arx1, stronger effect = lower value 0.959 | locus YDR159W, strain sac3, stronger effect = lower value 0.915 | locus YDR297W, strain sur2, stronger effect = lower value 0.989 | locus YDR334W, strain swr1, stronger effect = lower value 0.982 | locus YDR335W, strain msn5, stronger effect = lower value 0.996 | locus YDR392W, strain spt3, stronger effect = lower value 0.855 | locus YEL003W, strain gim4, stronger effect = lower value 0.928 | locus YEL037C, strain rad23, stronger effect = lower value 0.973 | locus YEL061C, strain CIN8 (second series), stronger effect = lower value 0.973 | locus YEL061C, strain CIN8, stronger effect = lower value 0.933 | locus YER015W, strain faa2, stronger effect = lower value 0.957 | locus YER110C, stronger effect = lower value 1.03 | locus YER111C, strain swi4, stronger effect = lower value 0.997 | locus YER155C, strain BEM2 (second series), stronger effect = lower value 1.07 | locus YER155C, strain BEM2, stronger effect = lower value 0.966 | locus YER167W, strain BCK2, stronger effect = lower value 0.913 | locus YFR010W, strain ubp6, stronger effect = lower value 1 | locus YGL078C, strain dbp3, stronger effect = lower value 1.01 | locus YGL167C, strain pmr1, stronger effect = lower value 1.01 | locus YGL173C, strain kem1, stronger effect = lower value 0.967 | locus YGL227W, strain vid30, stronger effect = lower value 1 | locus YGL240W, strain doc1, stronger effect = lower value 1.06 | locus YGR135W, strain pre9, stronger effect = lower value 1.03 | locus YGR252W, strain gcn5, stronger effect = lower value 0.939 | locus YHR013C, strain ard1, stronger effect = lower value 0.847 | locus YHR027C, strain rpn1, stronger effect = lower value 0.977 | [2] 0.966 | locus YHR094C, strain hxt1, stronger effect = lower value 1.01 | locus YHR200W, strain rpn10, stronger effect = lower value 1.01 | locus YIL073C, strain SPO22, stronger effect = lower value 0.817 | locus YIL125W, strain kgd1, stronger effect = lower value 0.994 | locus YJL092W, strain hpr5, stronger effect = lower value 0.967 | locus YJL115W, strain asf1, stronger effect = lower value 1 | locus YJL129C, strain trk1, stronger effect = lower value 0.955 | locus YJL134W, strain LCB3, stronger effect = lower value 1.01 | locus YJL154C, strain vps35, stronger effect = lower value 1 | locus YJL166W, strain qcr8, stronger effect = lower value 0.916 | locus YJL168C, strain set2, stronger effect = lower value 1.02 | locus YJL187C, strain SWE1, stronger effect = lower value 0.951 | locus YJR043C, strain POL32, stronger effect = lower value 0.932 | [4] 0.973 | locus YJR075W, strain HOC1, stronger effect = lower value 0.906 | locus YKL009W, strain mrt4, stronger effect = lower value 1.01 | locus YKL068W, stronger effect = lower value 0.995 | locus YKL085W, strain MDH1 (second series), stronger effect = lower value 0.981 | locus YKL085W, strain MDH1, stronger effect = lower value 0.981 | locus YKL160W, strain elf1, stronger effect = lower value 0.969 | locus YKR026C, strain gcn3, stronger effect = lower value 0.996 | locus YKR091W, strain srl3, stronger effect = lower value 0.989 | locus YLL001W, strain dnm1, stronger effect = lower value 0.983 | locus YLL041C, strain sdh2, stronger effect = lower value 0.98 | locus YLR027C, strain aat2, stronger effect = lower value 0.936 | locus YLR102C, strain apc9, stronger effect = lower value 1.02 | [5] 0.975 | locus YLR357W, strain rsc2, stronger effect = lower value 1.03 | locus YLR370C, strain arc18, stronger effect = lower value 0.985 | locus YLR371W, strain rom2, stronger effect = lower value 1.03 | locus YLR384C, strain iki3, stronger effect = lower value 1.02 | locus YML016C, strain PPZ1, stronger effect = lower value 1 | locus YML032C, strain rad52, stronger effect = lower value 0.915 | locus YML120C, strain ndi1, stronger effect = lower value 0.955 | locus YML124C, strain tub3, stronger effect = lower value 1.01 | locus YMR058W, strain fet3, stronger effect = lower value 1 | locus YMR078C, strain ctf18, stronger effect = lower value 0.98 | locus YMR125W, strain sto1, stronger effect = lower value 1.03 | locus YMR129W, stronger effect = lower value 0.996 | locus YMR223W, strain ubp8, stronger effect = lower value 0.953 | locus YMR231W, strain pep5, stronger effect = lower value 0.984 | locus YNL067W, strain RPL9B, stronger effect = lower value 0.904 | [6] 0.926 | locus YNL209W, strain ssb2, stronger effect = lower value 0.937 | locus YNL248C, strain rpa49, stronger effect = lower value 0.926 | locus YNL250W, strain rad50, stronger effect = lower value 1.02 | locus YNL271C, strain bni1, stronger effect = lower value 1.01 | locus YNL298W, strain CLA4, stronger effect = lower value 1.04 | locus YNL322C, strain KRE1 (second series), stronger effect = lower value 0.935 | locus YNR049C, strain mso1, stronger effect = lower value 0.987 | locus YNR052C, strain pop2, stronger effect = lower value 0.952 | locus YOL012C, strain htz1 0.305 | locus YOL147C, strain pex11, stronger effect = lower value 0.935 | locus YOR001W, strain rrp6, stronger effect = lower value 1 | locus YOR061W, strain CKA2, stronger effect = lower value 0.891 | locus YOR080W, strain dia2, stronger effect = lower value 0.997 | locus YOR083W, strain WHI5, stronger effect = lower value 0.901 | locus YOR106W, strain vam3, stronger effect = lower value 0.984 | locus YOR136W, strain idh2, stronger effect = lower value 0.936 | locus YOR144C, strain elg1, stronger effect = lower value 0.97 | [7] 0.945 | locus YOR265W, strain rbl2, stronger effect = lower value 0.98 | locus YOR316C, strain cot1, stronger effect = lower value 1.01 | locus YPL078C, strain atp4, stronger effect = lower value 0.982 | locus YPL240C, strain hsp82, stronger effect = lower value 0.931 | [8] 0.955 | locus YPR119W, strain clb2, stronger effect = lower value 1.02 | locus YPR141C, strain kar3, stronger effect = lower value 0.997
